Reference: PubChem BioAssay AID1347076 (National Center for Advancing Translational Sciences (NCATS), 2019)
In all, about 400,000 compounds went through this assay and about 13,000 (3.2%) were called active. Not shown: some 18% with an inconclusive outcome. This excerpt belongs to a sample that is enriched for actives. Values without a mark were called inactive. The call rests on the fitted dose curve; in most records, active means well fitted cell-killing curve with a large enough effect; inconclusive means small, poorly fitted or top-dose-only effect, or effect the other way; inactive means flat fitted curve, though single readings scatter.

Test: qHTS assay for MDR1-selective chemotherapeutics: Primary screen using the drug-selected MDR subline cells KB-V1; further: nearly all actives have a fitted effect of over 60% in size
Details: KB-V1 MDR cells viability, CellTiter-Glo, 72 h; series mostly up to 46.1 µM; activity change, negative = cytotoxicity: at the top concentration
Outline: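 Cytotoxicity via CellTiter-Glo luminescence after 72 h compound exposure at 37 degrees C. Cells: drug-selected KB-V1 line, DMEM phenol-red free plus 10% FBS. Compounds tested at multiple concentrations; normalized data fitted to concentration-effect curves.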
On the % scale 0 is the no-effect control and ±100 the full control effect; potency means the concentration at half of the fitted maximal effect.

Row | Structure (SMILES) | Potency | activity change, negative = cytotoxicity
1 | COC(=O)[C@]12CCCCC=C1N(Cc1cccc3ccccc13)C(=O)[C@H](CC(=O)N1CCOCC1)C2 |  | -6.11%
2 | CC(C)(C)C(=O)CSc1nc2ccccc2o1 |  | -5.46%
3 | CCOc1cc(/C=N/NC(=O)c2ccncc2)cc(Br)c1O |  | 23.2%
4 | O=C(CN1CCN(S(=O)(=O)c2ccc(F)cc2)CC1)NC1CC1 |  | 12.1%
5 | Cc1ccc(S(=O)(=O)NC2CCCCCC2)cc1 | 20.6 µM (active) | 
6 | OC[C@@H]1CN(Cc2cccs2)C[C@H](n2cnc3c(NC4CCCC4)ncnc32)O1 |  | 2.36%
7 | Cn1cnc(S(=O)(=O)N2C[C@@H](O)COC[C@@H]3O[C@H](CC(=O)NC4CCC4)CC[C@H]32)c1 |  | 0.239%
8 | COc1ccc(S(=O)(=O)N2CCN(CC(=O)N3CCNC3=O)CC2)cc1OC |  | 0%
9 | Cc1cccc(N2CCN(C(=O)c3cnc(N4CCCC4)nc3C)CC2)c1C |  | 19.2%
10 | CN(C)C(CNC(=O)c1cccc(S(=O)(=O)N2CCc3ccccc3C2)c1)c1ccccc1 (centres undefined) |  | 5.99%
11 | O=C(Nc1nnc(CCc2ccccc2)s1)C1CCCO1 (centres undefined) |  | 21%
12 | COc1ccc(C(C)(NC(C)=O)c2nc(-c3ccc(S(C)(=O)=O)cc3)cs2)cc1 (centres undefined) |  | 1.16%
13 | CCCCC(CCCC)c1ccc(C=Nc2ccc(/C=C/c3ccnc4ccccc34)cc2)cc1 |  | 0%
14 | CC1(Oc2ccc(Cl)cc2)CCN(Cc2csc3ccccc23)C1 (centres undefined) |  | 6.11%
15 | COc1ccc(OC)c(NC(=O)c2cc(-c3cc(F)ccc3OCC3CCCO3)n[nH]2)c1 (centres undefined) |  | -1.76%
16 | CC1=C(C(=O)OCC(C)C)C(c2ccc(OCc3ccccc3)cc2)N2C(=O)CCSC2=N1 (centres undefined) |  | -14.8%
17 | COc1ccc2c(c1)C(c1cccs1)=NNC(c1cccnc1)=N2 |  | -13.5%
18 | CC(C)NC(=O)N1Cc2cc(C(=O)NCC(F)(F)F)nc(-c3cccc(-c4cc5ccccc5o4)c3)c2[C@@H]1CCO |  | -2.81%
19 | CC(C)Oc1ccc(CCc2n[nH]c(=S)n2Cc2ccccc2)cc1 | 16.4 µM (active) | 
20 | COC(=O)N(C)C[C@@H]1OCc2cnnn2CCCC(=O)N([C@@H](C)CO)C[C@@H]1C |  | 0.072%
21 | CN(C)c1ccc(C(CNS(=O)(=O)c2cc(F)ccc2F)N2CCOCC2)cc1 (centres undefined) |  | 4.28%
22 | CC1(C)NC(=O)N(CC(=O)Nc2ccc(-c3ccccc3)cc2)C1=O |  | 6.88%
23 | CN(c1ccccc1)S(=O)(=O)c1cc(C(=O)N2CCN(c3ncccn3)CC2)ccc1Cl | 2.91 µM (active) | 
24 | C=CCn1c(=O)c(C(=O)NCc2ccc3c(c2)OCO3)c(O)c2ccccc21 |  | -9.99%
25 | CCOC(=O)C1CCCN(C(=O)c2ccc(N(C)C)cc2)CC1 (centres undefined) |  | -1.52%

Row | Structure (SMILES) | Potency | activity change, negative = cytotoxicity
26 | CC1(C)CC(=O)C2=C(C1)Nc1cc(C(=O)c3ccccc3)ccc1NC2c1ccccn1 (centres undefined) | 20.6 µM (active) | 
27 | O=C(CNCCC1=CCCCC1)Nc1ccccc1N1CCCCCC1 | 11.6 µM (active) | 
28 | CN(C)CCNC(=O)c1ccc(-c2cn3c(-c4ccc(Oc5ccccc5)cc4)cnc3cn2)cc1 |  | 0.255%
29 | Cc1cccc(-n2c(SCC(N)=O)nc3c(oc4ccccc43)c2=O)c1 |  | -18.9%
30 | CC1(C(=O)NS(=O)(=O)c2ccccc2Cl)CCN1C(=O)c1cccc(F)c1 (centres undefined) |  | 2.05%
31 | O=C(Nc1cc(F)ccc1F)c1ccc2c(=O)n3c(nc2c1)CCC3 |  | 1.07%
32 | CC1(C)SC2c3ccccc3C(=O)N2[C@@H]1C(=O)NCc1ccco1 (some centres undefined) |  | 3.48%
33 | CC(NC(=O)c1ccc(N2CCNCC2)c([N+](=O)[O-])c1)C12CC3CC(CC(C3)C1)C2 (centres undefined) |  | -12.3%
34 | O=C1NC[C@H](Cc2ccc(O)cc2)N(C[C@H]2CCCN2C[C@H](Cc2ccccc2)N2C[C@H](Cc3ccccc3)N(CCc3ccccc3)C(=O)C2=O)C1=O |  | 10.8%
35 | CCn1cc(C(=O)N(C)Cc2ccccc2)c(=O)c2cc(S(=O)(=O)N3CCCCCC3)ccc21 |  | 0%
36 | Cc1cc(C)cc(NS(=O)(=O)c2ccc3[nH]cc(C(=O)N4CCCCC4)c(=O)c3c2)c1 |  | 6.52%
37 | Cc1c(C(=O)N(C)C)sc2c1c(=O)n(-c1ccc(F)cc1)c(=O)n2CC(=O)N(C)c1ccccc1 |  | 7.18%
38 | CSc1ncnc2c1ncn2CC(=O)C1CCC2C3CCC4=CC(=O)CCC4(C)C3CCC12C (centres undefined) | 23.1 µM (active) | 
39 | CCS(=O)(=O)N1Cc2ccccc2CC1C(=O)Nc1ccc(OC)cc1OC (centres undefined) |  | 3.09%
40 | Nc1nc2cc(Cl)ccc2n1N |  | 0.774%
41 | COc1ccc(NC(=O)CCCN2C(=O)CCn3nc(-c4cn(C)c5ccccc45)cc32)cc1OC |  | 11.5%
42 | CCCCc1nc2ccccc2c(NC(=O)CN2CCN(C)CC2)c1CCC | 8.2 µM (active) | 
43 | Cc1cccc(Nc2ccccc2C(=O)NCc2ccco2)c1C | 18.4 µM (active) | 
44 | CCC(=O)N1CCc2cc(S(=O)(=O)NC(CC(C)C)C(=O)NCCc3cccc(C)c3)ccc21 (centres undefined) |  | 4.3%
45 | O=S(=O)(NCc1ccc(Cl)cc1Cl)c1cccs1 |  | -2.09%
46 | OC(COc1ccccc1)CN1CCN(c2cccc(Cl)c2)CC1 (centres undefined) |  | 0.123%
47 | CCOc1cc(C(C(=O)NCC2CCCO2)N(C(=O)Cn2nnc3ccccc32)c2cccc(OC)c2)ccc1O (centres undefined) |  | -0.512%
48 | COCCn1c(SCC(=O)Nc2cc(OC)ccc2OC)nc2c(c1=O)SC(C)C2 (centres undefined) |  | -7.8%
49 | Cc1ccc(C(=O)OCc2nc(N)nc(Nc3ccccc3C)n2)cc1 |  | 10.4%
